According to PubChem BioAssay (NCATS):
Results filed as inconclusive are left out. Active and inactive are the calls of the source. Calls follow the shape of the dose curve; as a rule, active = well fitted curve in the direction sought with a large enough effect; inconclusive = small, poorly fitted or top-dose-only effect, or another doubt; inactive = no such curve, though single readings can be large; an effect the other way counts as inactive or inconclusive.

Key:
HEK293 = test: Cytotoxic Profiling of Annotated Libraries Using Quantitative High-Throughput Screening (AID 1296008); conditions: Five cell lines viability, CellTiter-Glo ATP luminescence, 48-72 h; max response: hits give low values; also: nearly all actives have a fitted effect of over 60% in size
Method in brief: (§1)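 Compounds were pin-transferred onto cells and incubated 48 or 72 hr at 37 degree Celsius, 95% humidity. CellTiter-Glo was added, plates sat 10 min at room temperature, then ATP-coupled luminescence was imaged as the viability read-out.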

HaCat = test: as above; conditions: Five cell lines viability, CellTiter-Glo ATP luminescence, 48-72 h; max response: hits give low values
Method in brief: as §1

KB-3-1 = test: as above; conditions: Five cell lines viability, CellTiter-Glo ATP luminescence, 48-72 h; max response: hits give low values
Method in brief: as §1

NIH3T3 = test: as above; conditions: Five cell lines viability, CellTiter-Glo ATP luminescence, 48-72 h; max response: hits give low values
Method in brief: as §1

C33A = test: Primary qHTS to identify gynecologic anti-cancer compounds using libraries of approved drugs and bioactive compounds (AID 1345084); conditions: Gynecologic cancer cell panel viability, ATPlite luminescence, 48 h; series mostly up to 57.5 µM; also: nearly all actives have a fitted effect of over 55% in size
Method in brief: (§2)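 Measured: luminescence after ATPlite addition (15 min, RT). Exposure: 48 h, 37 C, 5% CO2.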

CASKI = test: as above; conditions: Gynecologic cancer cell panel viability, ATPlite luminescence, 48 h; series mostly up to 57.5 µM
Method in brief: as §2

Es-2 = test: as above; conditions: Gynecologic cancer cell panel viability, ATPlite luminescence, 48 h; series mostly up to 57.5 µM
Method in brief: as §2

HeLa = test: as above; conditions: Gynecologic cancer cell panel viability, ATPlite luminescence, 48 h; series mostly up to 57.5 µM
Method in brief: as §2

Hek293T = test: as above; conditions: Gynecologic cancer cell panel viability, ATPlite luminescence, 48 h, control line for the selectivity index; series mostly up to 57.5 µM
Method in brief: as §2

JEG-3 = test: as above; conditions: Gynecologic cancer cell panel viability, ATPlite luminescence, 48 h; series mostly up to 57.5 µM
Method in brief: as §2

CAOV3 = test: as above; conditions: Gynecologic cancer cell panel viability, ATPlite luminescence, 48 h; series mostly up to 57.5 µM
Method in brief: as §2
% is scaled to controls: 0 for no effect and ±100 for the full control effect; potency is read from the fitted curve at half-maximal effect.

O=C(NCc1ccccn1)Nc1nnc(-c2ccco2)o1
inactive: max response (HEK293) -0.62% | max response (HaCat) 1.95% | max response (KB-3-1) 3.97% | max response (NIH3T3) 3.06% | Potency (C33A) | Potency (CASKI) | Potency (Es-2) | Potency (HeLa) | Potency (Hek293T) | Potency (JEG-3)

C=C[C@]1(C)C[C@H](O)[C@@H]2[C@H](OC(=O)[C@@H]2C)C1/C(C)=C/O[C@@H]1O[C@H](CO)[C@@H](O)[C@H](O)[C@H]1O (stereo not given in full)
inactive: max response (HEK293) -0.606% | max response (HaCat) -9.44% | max response (KB-3-1) 0.273% | max response (NIH3T3) -22.7% | Potency (C33A) | Potency (CASKI) | Potency (Es-2) | Potency (HeLa) | Potency (Hek293T) | Potency (JEG-3)

O=[N+]([O-])c1cccc2[nH]c(CNc3nc(N4CCOCC4)nc4c3ncn4-c3ccsc3)nc12
active: Potency (HEK293) 0.058 µM | Potency (HaCat) 461 nM | Potency (KB-3-1) 164 nM | Potency (NIH3T3) 0.259 µM | Potency (C33A) 178 nM | Potency (CASKI) 0.891 µM | Potency (HeLa) 891 nM | Potency (Hek293T) 0.316 µM

C#CCN(Cc1cc2c(=O)n(C)c(CN3CCN(C)CC3)nc2cc1Cl)c1ccc(C(=O)NCc2cccnc2)cc1
inactive: max response (HEK293) -130% | max response (NIH3T3) -114%
active: Potency (HaCat) 7.3 nM | Potency (KB-3-1) 41.1 nM | Potency (CAOV3) 44.7 µM

CCCCNc1ncc2c(-c3ccc(CN4CCN(C)CC4)cc3)cn(C3CCC(O)CC3)c2n1 (stereo not given)
inactive: Potency (C33A) | Potency (Hek293T) | Potency (JEG-3)
active: Potency (HEK293) 7.31 µM | Potency (HaCat) 920 nM | Potency (KB-3-1) 1030 nM | Potency (NIH3T3) 1.3 µM | Potency (HeLa) 1780 nM

C=C1CN(Cc2ccc(C(=O)Nc3ccccc3N)cc2)C(=O)c2ccccc21
active: Potency (HEK293) 1.46 µM | Potency (HaCat) 5800 nM | Potency (KB-3-1) 1840 nM | Potency (NIH3T3) 3.66 µM | Potency (C33A) 2820 nM | Potency (CASKI) 4.47 µM | Potency (Es-2) 5.01 µM | Potency (HeLa) 3550 nM | Potency (Hek293T) 2.24 µM | Potency (JEG-3) 5.62 µM

CC[C@H](C)[C@H](NC(=O)[C@H]([C@@H](C)CC)N(C)C(C)=O)C(=O)N[C@H](C(=O)N[C@@H](CC(C)C)C(=O)[C@@]1(C)CO1)[C@@H](C)O
active: Potency (HEK293) 0.0092 µM | Potency (HaCat) 36.6 nM | Potency (KB-3-1) 32.6 nM | Potency (NIH3T3) 0.058 µM | Potency (C33A) 100 nM | Potency (HeLa) 100 nM
inactive: Potency (JEG-3)

COc1ccc(CCC(=O)c2c(O)cc(O)cc2O[C@@H]2O[C@H](CO)[C@@H](O)[C@H](O)[C@H]2O)cc1
inactive: max response (HEK293) -3.22% | max response (HaCat) -11.7% | max response (KB-3-1) 8.59% | max response (NIH3T3) -8.41% | Potency (C33A) | Potency (CASKI) | Potency (HeLa) | Potency (JEG-3)

C[C@@H]1O[C@@H](O[C@H]2[C@H](O[C@H]3[C@H](O[C@H]4CC[C@@]5(C)C(CC[C@]6(C)C5CC=C5[C@@H]7CC(C)(C)CC[C@]7(C(=O)O[C@@H]7O[C@H](CO)[C@@H](O[C@@H]8O[C@@H](C)[C@H](O)[C@@H](O)[C@H]8O)[C@H](O)[C@H]7O)CC[C@]56C)C4(C)C)OC[C@H](O)[C@@H]3O)O[C@H](CO)[C@@H](O)[C@@H]2O)[C@H](O)[C@H](O)[C@H]1O (stereo not given in full)
inactive: max response (HEK293) -93.1% | max response (HaCat) 4.4% | outcome (KB-3-1) | max response (NIH3T3) 0.585% | activity change, negative = cytotoxicity (C33A) -22.7% [at 6.55 µM] | activity change, negative = cytotoxicity (Es-2) -47.2% [at 6.55 µM]

C[C@@H]1O[C@@H](O[C@H]2[C@@H](OC(=O)[C@]34CCC(C)(C)CC3C3=CCC5[C@@]6(C)C[C@H](O)[C@H](O[C@@H]7O[C@H](C(=O)O)[C@@H](O)[C@H](O)[C@H]7O)[C@@](C)(C(=O)O)C6CC[C@@]5(C)[C@]3(C)CC4)OC[C@H](O)[C@@H]2O)[C@H](O)[C@H](O)[C@H]1O[C@@H]1OC[C@@H](O)[C@H](O)[C@H]1O (stereo not given in full)
inactive: max response (HEK293) -1.89% | max response (HaCat) -1.2% | outcome (KB-3-1) | max response (NIH3T3) -0.698% | activity change, negative = cytotoxicity (C33A) 1.85% [at 11.6 µM] | activity change, negative = cytotoxicity (CASKI) 0.336% [at 11.6 µM] | activity change, negative = cytotoxicity (Es-2) -0.221% [at 11.6 µM] | activity change, negative = cytotoxicity (HeLa) -0.61% [at 11.6 µM] | activity change, negative = cytotoxicity (Hek293T) -0.464% [at 11.6 µM] | activity change, negative = cytotoxicity (JEG-3) 3.02% [at 11.6 µM]

CC1CCC2C(C(=O)O)=COC(O[C@@H]3O[C@H](CO)[C@@H](O)[C@H](O)[C@H]3O)C12 (stereo not given in full)
inactive: max response (HEK293) -3.47% | max response (HaCat) -2.91% | max response (KB-3-1) -9.1% | max response (NIH3T3) -1.59% | Potency (C33A) | Potency (CASKI) | Potency (Es-2) | Potency (Hek293T)

CC(C)c1cc(CNc2nc(Nc3cc(C4CC4)[nH]n3)cc(N3CCN(C)CC3)n2)on1
active: Potency (HEK293) 1.3 µM | Potency (HaCat) 2310 nM | Potency (KB-3-1) 146 nM | Potency (NIH3T3) 0.461 µM | Potency (CAOV3) 0.282 µM | Potency (CASKI) 2.82 µM | Potency (Es-2) 7.94 µM | Potency (HeLa) 251 nM | Potency (Hek293T) 2 µM

C[C@@H]1CCC2C(C)(C)[C@H](O)CC[C@]2(C)[C@@]12Cc1c(O)cc3c(c1O2)CNC3=O (stereo not given in full)
inactive: max response (HEK293) -94.6% | max response (HaCat) -68.6% | max response (KB-3-1) 9.73% | max response (NIH3T3) -63% | Potency (CAOV3)

C[C@@H]1COCCN1c1cc(C2(S(C)(=O)=O)CC2)nc(-c2cccc3[nH]ccc23)n1
active: Potency (HEK293) 1.46 µM | Potency (HaCat) 5800 nM | Potency (KB-3-1) 2590 nM | Potency (NIH3T3) 2.06 µM | Potency (C33A) 4470 nM | Potency (Es-2) 3.16 µM | Potency (Hek293T) 7.94 µM | Potency (JEG-3) 7.08 µM

COc1cc(N2CCC(N3CCN(C)CC3)CC2)ccc1Nc1ncc(Cl)c(-c2c[nH]c3ccccc23)n1
active: Potency (HEK293) 2.91 µM | Potency (HaCat) 3660 nM | Potency (KB-3-1) 4610 nM | Potency (NIH3T3) 1.46 µM | Potency (CAOV3) 11.2 µM | Potency (CASKI) 8.91 µM | Potency (HeLa) 8910 nM
inactive: Potency (Es-2)
